Assay outcomes from PubChem.
Rows were chosen to be rich in hits. Some 2.4% of all compounds tested hit in one or more screens of this group.
POLI inh = qHTS for Inhibitors of Polymerase Iota; DNA polymerase iota (Homo sapiens), Q9UNA4; Pol iota fluorescent replication assay, 10 min; Potency, µM (doses to about 115 µM), without a hit: top-dose activity, negative = inhibition, usual class: inhibitors; 390,000 compounds, 1% hits
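Fluorescent replication assay read twice, at 0 min and 10 min after adding 50 nM (final) substrate. Enzyme (10 nM) and compounds were first incubated 15 min at room temperature; enzyme-free buffer wells were negative controls.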
POLB inh = qHTS Assay for Inhibitors of DNA Polymerase Beta | P06746 | 340,000 compounds, 1.3% hits | Potency, µM (highest dose often 114 µM), inactives show at the top dose activity change, negative = inhibition, hits mostly inhibitors | Pol beta primer extension/strand displacement, fluorescence kinetic; also: % is scaled to controls: 0 for no effect and ±100 for the full control effect
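Pol beta (10 nM) was preincubated with compound for 15 min at room temperature. The reaction was then started with 50 nM substrate and read immediately and after a further 10 min at room temperature.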
FEN1 inhibitor = qHTS Assay for the Inhibitors of Human Flap endonuclease 1 (FEN1); Potency, µM (series often up to 114 µM), for inactives: at the highest dose activity change, negative = inhibition, hits mostly inhibitors; Recombinant FEN1 flap cleavage, fluorescence, 15 min; 390,000 compounds, 0.35% hits; P39748; also: % is scaled to controls: 0 for no effect and ±100 for the full control effect; nearly all actives have a fitted effect of over 65% in size
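Read-out was taken twice, immediately and after 15 min, following addition of 50 nM substrate to 10 nM FEN1 that had sat with test compound for 15 min at room temperature. Curves came from a four-parameter Hill model.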
PGK inhibitor = qHTS Assay to Find Inhibitors of Phosphoglycerate Kinase; Phosphoglycerate kinase, glycosomal (Trypanosoma brucei brucei), P07378; PGK/GAPDH coupled, Kinase-Glo luminescence, 60 min; Potency, µM (titrated, usually from 57.5 µM), inactives show at the top dose activity change, negative = inhibition, actives largely listed as inhibitors; 380,000 compounds, 0.043% hits; AID 602233, 2012; also: % is scaled to controls: 0 for no effect and ±100 for the full control effect; nearly all actives have a fitted effect of over 60% in size
Target sequence (P07378 whole entry, looked up): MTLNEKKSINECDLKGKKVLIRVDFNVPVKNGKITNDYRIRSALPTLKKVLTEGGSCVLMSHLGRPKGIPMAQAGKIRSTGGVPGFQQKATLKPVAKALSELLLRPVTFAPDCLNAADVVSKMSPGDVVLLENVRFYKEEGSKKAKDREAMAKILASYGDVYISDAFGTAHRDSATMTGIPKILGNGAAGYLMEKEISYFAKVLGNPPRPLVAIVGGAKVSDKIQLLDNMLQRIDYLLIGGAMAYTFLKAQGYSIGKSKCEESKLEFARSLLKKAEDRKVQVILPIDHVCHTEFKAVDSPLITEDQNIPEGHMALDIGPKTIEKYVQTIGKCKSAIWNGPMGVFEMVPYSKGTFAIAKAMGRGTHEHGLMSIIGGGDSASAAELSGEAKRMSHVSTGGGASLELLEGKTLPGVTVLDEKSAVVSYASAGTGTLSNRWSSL
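Luminescent ATP detection (Kinase-Glo Plus) follows a 60-minute room-temperature incubation, with wells lacking PGK as controls. Buffer: 100 mM TEA (pH 7.6), 5 mM MgCl2, 0.01% Tween-20. Coupling enzyme GAPDH (100 nM final) supplies unstable 1,3-BPG in-well.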
Pol kappa inh = qHTS for Inhibitors of Polymerase Kappa; DNA polymerase kappa (Homo sapiens), Q9UBT6; purified Pol kappa, fluorescent DNA synthesis assay, 10 min; Potency, µM (titrated, usually from 107 µM), inactives show at the top dose activity, negative = inhibition, hits mostly inhibitors; 400,000 compounds, 0.53% hits; also: % is scaled to controls: 0 for no effect and ±100 for the full control effect
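10 nM Pol kappa was preincubated with compounds for 15 min at room temperature. Reaction started with 50 nM (final) substrate. Fluorescence read kinetically at 0 and 10 min.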
Pol eta inh = qHTS for Inhibitors of Polymerase Eta. DNA polymerase eta (Homo sapiens), Q9Y253. recombinant Pol eta, fluorescent DNA replication assay. Potency, µM (series often up to 114 µM), for inactives: at the top dose activity change, negative = inhibition, usual class: inhibitors. 390,000 compounds, 1.2% hits. AID 588591, 2011; also: % is scaled to controls: 0 for no effect and ±100 for the full control effect
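Fluorescent replication assay: 50 nM final substrate added after a 15 min room-temperature compound preincubation with 10 nM enzyme. Signal taken at 0 min and again at 10 min.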
Starred values were filed as active, the others as inactive; i = inactive; ? = inconclusive; . = not tested or not shown; ! = not confirmed by another sample; [ ] = dose if it differs, or a comment. Calls follow the shape of the dose curve; as a rule, active = well fitted curve in the direction sought with a large enough effect; inconclusive = small, poorly fitted or top-dose-only effect, or another doubt; inactive = no such curve, though single readings can be large; an effect the other way counts as inactive or inconclusive. Potency is read from the fitted curve at half-maximal effect.

SMILES | POLI inh | POLB inh | FEN1 inhibitor | PGK inhibitor | Pol kappa inh | Pol eta inh
CCc1nnc(NS(=O)(=O)c2ccc(NC(=S)NC(=O)/C=C/c3ccc(OC)cc3)cc2)s1 | 45µM* | -8% | 50µM* | ? | ? | -11%
CCCCNC(=O)c1ccc(Cn2c(=S)[nH]c3c([nH]c4ccc(OC)cc43)c2=O)cc1 | 12% | ? | -16% | -12% | -13% | ?
Cc1ccc(NC(=O)COc2cccc(/C=C3\SC(=S)N(CCC(=O)O)C3=O)c2)cc1Cl | 50µM* | ? | 0% | -10% | 79µM* | 45µM*
COC(=O)c1ccc(NC(=O)CCn2cccn2)cc1 | 17% | -1% | -2% | -5% | -24% | -15%
COc1ccc(N(CC(=O)N/N=C/c2ccco2)S(=O)(=O)c2ccccc2)cc1 | ? | 8.9µM* | -13% | -21% | -22% | 89µM*
O=C1Cc2ccccc2C1=C1C=c2ccccc2=C1 | -7% | . | -4% | . | -32% | .
CC(/C=C/c1ccco1)=N\NC(=O)c1cc(C)[nH]n1 | 18µM* | 20µM* | -15% | i | ? | 79µM*
CC(C)C[C@H](NC(=O)[C@@H](Cc1c[nH]c2ccccc12)NC(=O)[C@H](Cc1ccc(O)cc1)NC(=O)[C@H](CO)NC(=O)[C@H](Cc1c[nH]c2ccccc12)NC(=O)[C@H](Cc1cnc[nH]1)NC(=O)[C@@H]1CCC(=O)N1)C(=O)N[C@@H](CCCN=C(N)N)C(=O)N1CCC[C@H]1C(=O)NCC(N)=O | . | . | . | . | 14%[60.1 µM] | .
Cc1ccc(C(=O)COC(=O)C(CC(C)C)NC(=O)C2CCC(C)CC2)cc1 (configuration not stated) | -13% | ? | -20% | -3% | 0% | -5%
CCc1nc2oc3cc(OC)ccc3c(=O)c2c(=O)n1Cc1ccco1 | ? | 25µM* | -4% | -8% | -41% | -8%
CCOC1=C/C(=C/c2c(N)n3nc(CC(=O)N4CCCC4)sc3nc2=O)C=CC1=O | ? | -28% | -4% | -3% | -41% | ?
O=C(O)COc1ccccc1C1C2C(=O)N(c3ccccc3)C(=O)C2ON1c1ccccc1 (configuration not stated) | ? | ? | 23% | -2% | -9% | ?
Cc1cc2nc(C)n(CCCNC(=O)Nc3cccc4ccccc34)c2cc1C | ? | 40µM* | -12% | -1% | -23% | -3%
CC(C)NS(=O)(=O)c1ccc2nc(NC(=O)c3cncc(Br)c3)sc2c1 | 17% | -10% | -11% | 0% | -9%[60.1 µM] | -15%
Cc1csc2nc(-c3ccc(NS(=O)(=O)c4cc(F)ccc4F)cc3)cn12 | 28% | 20% | -16% | 2% | -7%[60.1 µM] | -6%
Cc1cc(NS(=O)(=O)c2ccc(Nc3nc(-c4sc(N)nc4C)cs3)cc2)no1 | 3.2µM* | -9% | 56µM* | -8% | 25µM* | 10µM*
COc1ccc(NC(=O)CCc2nnc3ccc(NCc4ccc5c(c4)OCO5)nn23)cc1 | 45µM* | ? | 4% | 1% | -14% | -13%
Oc1ccc(Nc2ccc3ccccc3c2)cc1 | ? | . | -3% | -8% | -32% | -14%
CC(=O)NS(=O)(=O)c1ccc(NC(=O)c2cc(-c3ccc(C)cc3)nc3ccccc23)cc1 | 111% | -30% | -6% | -2% | -5% | 1%
Cn1c(SCC(=O)N/N=C/c2ccco2)nc2ccccc21 | 25% | -13% | 21% | -3% | -1% | 3%
CCOc1ccc(CCNC(=O)c2cn(C)c3ccc(S(=O)(=O)N4CCCCC4)cc3c2=O)cc1OCC | 79µM* | ? | -8% | i | -5% | -13%
O=C(O)CSc1cc(C(=O)c2cc(F)ccc2O)cn2c(=O)c3c(-c4ccccc4)csc3nc12 | ? | ? | ? | ? | ? | 22µM*
Cc1nc(-c2cccc(NC(=O)C(C)Oc3ccccc3)c2)cs1 (configuration not stated) | ? | -11% | -6% | i | -4% | 28µM*
O=C(O)CCN1C(=O)/C(=C\c2cccc(OCC(=O)Nc3ccc(Cl)cc3)c2)SC1=S | ? | 56µM* | 0% | ? | ? | 1%
CN(Cc1ccccc1)c1ccc(/C=C/c2sc3ccccc3[n+]2C)cc1 | -6% | . | 40µM* | . | 0% | .
SMILES | POLI inh | POLB inh | FEN1 inhibitor | PGK inhibitor | Pol kappa inh | Pol eta inh
C=C(CO)C1Cc2c(ccc3c2OC2COc4cc(OC)c(OC)cc4C2C3=O)O1 (configuration not stated) | . | . | . | . | -8%[19.4 µM] | .
CC(=O)N1CCOc2cc(S(=O)(=O)Nc3c(C)cccc3C(C)C)c(Cl)cc21 | 79µM* | -36% | -1% | 2% | -27% | -13%
COc1ccc2[nH]c(O)c(N=NC(=O)Cc3cccs3)c2c1 | ? | ? | -16% | -8% | -40% | 32µM*
CCn1c(SCC(=O)N/N=C/c2ccc(C)s2)nc2ccccc21 | -3% | 26% | -18% | 7% | -7% | -13%
N#Cc1c(-c2ccccc2)cc(-c2ccc3c(c2)OCO3)[nH]c1=O | 17% | . | -1% | 2% | 2% | -15%
COc1ccc(CCNC(=O)Cn2nc(C)c3c(C)n(-c4ccccc4)nc3c2=O)c(OC)c1 | ? | 35% | 18% | -7% | 0% | -6%
Cc1ccc(-n2cnc3cc(C(=O)NCc4ccc(F)cc4)ccc32)c(C)c1 | -4% | 0% | -11% | i | -7%[60.1 µM] | -7%
Cc1ccc(OCC(=O)c2ccc(Cl)s2)c([N+](=O)[O-])n1 | ? | 25µM* | -3% | -1% | ? | ?
Cc1cc(NC(=O)C2CCN(S(=O)(=O)c3cccc4nsnc34)CC2)ccc1Br | 15% | -9% | -3% | -9% | -7% | -3%
N#C/C(=C\c1ccc(OCc2ccc(Cl)cc2Cl)cc1)c1nc2ccccc2[nH]1 | 43% | 11% | 1% | i | -12% | -12%
COc1ccccc1Nc1nn2c(=O)c3ccc(C(=O)NCc4cccs4)cc3nc2s1 | 28% | ? | 5% | 9% | 4%[60.1 µM] | ?
O=S(=O)(NCc1ccco1)c1ccccc1Br | 89µM*! | ? | -7% | -7% | -23% | -11%
COc1cc(O)c2c(c1)oc(=O)c1c3cc(O)c(O)cc3oc21 | . | . | . | . | 0.75µM* | .
COc1cc(-c2noc(-c3ccc(N4CCCCC4)c([N+](=O)[O-])c3)n2)cc(OC)c1OC | -28% | 45µM* | -5% | -8% | -31% | -20%
